Measured values taken from the supplement of paper PMC10338343.
± gives the standard deviation.

Experiments:
[1] = tested on: MILI (PIWIL2) piRISC loaded with L1MC piRNA (26 nt); assay: pre-steady-state target cleavage rate (min^-1); guide: L1MC piRNA 5'p-UAACUAAAUACUAUGCAAGCUGUAGG; higher = faster piRNA-guided slicing of the target
Method in brief: (§1)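 Cleave-'n-Seq used a transcribed, DNA-blocked target RNA library at 0.1 nM and active affinity-purified piRISC with one synthetic guide at 1 nM, with or without 500 nM GTSF1 partner protein, in HEPES–potassium acetate buffer at 33 °C for 0–8 or 0–960 min. Uncleaved targets were sequenced and normalised to depth and to weakly complementary targets, and three trials were pooled with k3 capped at 0.0001 min^-1. The pre-steady-state cleavage rate was estimated by a burst-and-steady-state fit.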

[2] = tested on: EfPiwi piRISC loaded with L1MC piRNA (26 nt); assay: pre-steady-state target cleavage rate (min^-1); auxiliary factor: 500 nM Ephydatia muelleri Gtsf1; guide: L1MC piRNA 5'p-UAACUAAAUACUAUGCAAGCUGUAGG; MIWI and MILI are mouse PIWI proteins and EfPiwi is from a freshwater sponge; tags in brackets are library labels; higher = faster piRNA-guided slicing of the target
Method in brief: as §1

[3] = auxiliary factor: 500 nM mouse GTSF1
[4] = auxiliary factor: none (no GTSF1)

Question: How did the “pre-steady-state target cleavage rate” value [1, 3] turn out when UCCUGGAACAGCUUGCAUAGUAUUUUAGUUA was run?
Answer: 0.241 ± 0.02

Question: And the “pre-steady-state target cleavage rate” value [1, 4]?
Answer: 0.0048 ± 0.0033

Question: What about the “pre-steady-state target cleavage rate” value [2] of the same sequence?
Answer: 0.0192 ± 0.0054

Question: How did the “pre-steady-state target cleavage rate” value [1, 3] turn out when UCCUCCUACAGCAUGCAUAGUAUUAAGUUA was run?
Answer: 0.2 ± 0.023

Question: What about the “pre-steady-state target cleavage rate” value [1, 4] of the same sequence?
Answer: 0.00348 ± 0.0026

Question: And the “pre-steady-state target cleavage rate” value [2]?
Answer: 0.00654 ± 0.0033

Question: For UCCUCCUACAGCAUGCAUACUAUUUAGUUA, which “pre-steady-state target cleavage rate” value [1, 3] is on record?
Answer: 0.0758 ± 0.011

Question: And the “pre-steady-state target cleavage rate” value [1, 4]?
Answer: 0.00328 ± 0.0022

Question: What about the “pre-steady-state target cleavage rate” value [2] of the same sequence?
Answer: 0.00724 ± 0.0028

Question: Which results are given for UCCUGCUACACGAUGCAUAGUAUUUAGUAA?
Answer: pre-steady-state target cleavage rate [1, 3]: 0.257 ± 0.032; pre-steady-state target cleavage rate [1, 4]: 0.00703 ± 0.0026; pre-steady-state target cleavage rate [2]: 0.00352 ± 0.0024

Question: Which “pre-steady-state target cleavage rate” value [1, 3] does the source give for UCCUCCUAGAGCUUGCAAAGUAUUUAGUUA here?
Answer: 0.14 ± 0.0099

Question: What about the “pre-steady-state target cleavage rate” value [1, 4] of the same sequence?
Answer: 0.00516 ± 0.002

Question: What about the “pre-steady-state target cleavage rate” value [2] of the same sequence?
Answer: 0.0214 ± 0.006

Question: For UCCUGGAACAGUCUUGCAUAGUAUUUAGUUA, which “pre-steady-state target cleavage rate” value [1, 3] is on record?
Answer: 0.26 ± 0.018

Question: What about the “pre-steady-state target cleavage rate” value [1, 4] of the same sequence?
Answer: 0.00993 ± 0.0026

Question: And the “pre-steady-state target cleavage rate” value [2]?
Answer: 0.00822 ± 0.0027

Question: With UCCUACUACAGCUUGCAUAGUAUUUAGUUA as the sequence, how does the “pre-steady-state target cleavage rate” value [1, 3] read?
Answer: 0.294 ± 0.02

Question: And the “pre-steady-state target cleavage rate” value [1, 4]?
Answer: 0.00883 ± 0.0027

Question: And the “pre-steady-state target cleavage rate” value [2]?
Answer: 0.0579 ± 0.018

Question: What does the source list for “UCCUGCUACAGCUUGCAUAGUAUUUAGUUC [g2:g25:cont:t1C]”?
Answer: pre-steady-state target cleavage rate [1, 3]: 0.317 ± 0.021; pre-steady-state target cleavage rate [1, 4]: 0.0145 ± 0.0033; pre-steady-state target cleavage rate [2]: 0.0645 ± 0.016

Question: What does the source list for UCCUGCUACAGCUUGCUUAGUUUUUAGUUA?
Answer: pre-steady-state target cleavage rate [1, 3]: 0.0712 ± 0.011; pre-steady-state target cleavage rate [1, 4]: 0.00366 ± 0.0015; pre-steady-state target cleavage rate [2]: 0.0055 ± 0.0019

Question: Which results are given for UCCUCCUACAGCUUGCAUAGUAUUUAGAUA?
Answer: pre-steady-state target cleavage rate [1, 3]: 0.205 ± 0.035; pre-steady-state target cleavage rate [1, 4]: 0.00357 ± 0.003; pre-steady-state target cleavage rate [2]: 0.00505 ± 0.0025

Question: Which results are given for UCCUGGAACAGCUUGCAUAGUAUUUAGUAA?
Answer: pre-steady-state target cleavage rate [1, 3]: 0.247 ± 0.021; pre-steady-state target cleavage rate [1, 4]: 0.00459 ± 0.002; pre-steady-state target cleavage rate [2]: 0.00976 ± 0.0038

Question: For UCCUGGAUCAGCUUGCAUAGUAUUAUGUUA, which “pre-steady-state target cleavage rate” value [1, 3] is on record?
Answer: 0.122 ± 0.021

Question: And the “pre-steady-state target cleavage rate” value [1, 4]?
Answer: 0.00357 ± 0.0028

Question: What about the “pre-steady-state target cleavage rate” value [2] of the same sequence?
Answer: 0.005 ± 0.0024

Question: What does the source list for UCCUCCUACAGCUUGCGUAGUAUUUAGUUA?
Answer: pre-steady-state target cleavage rate [1, 3]: 0.28 ± 0.015; pre-steady-state target cleavage rate [1, 4]: 0.0113 ± 0.003; pre-steady-state target cleavage rate [2]: 0.031 ± 0.011

Question: Which “pre-steady-state target cleavage rate” value [1, 3] does the source give for UCCUGGAUCUGCUUGCAUAGUAUUUAGUUA here?
Answer: 0.229 ± 0.016

Question: What about the “pre-steady-state target cleavage rate” value [1, 4] of the same sequence?
Answer: 0.00944 ± 0.002

Question: What about the “pre-steady-state target cleavage rate” value [2] of the same sequence?
Answer: 0.116 ± 0.023

Question: With UCCUCCUACAGCUUGGCAUAGUAUUUAGUUA as the sequence, how does the “pre-steady-state target cleavage rate” value [1, 3] read?
Answer: 0.338 ± 0.057

Question: What about the “pre-steady-state target cleavage rate” value [1, 4] of the same sequence?
Answer: 0.00447 ± 0.0021

Question: What about the “pre-steady-state target cleavage rate” value [2] of the same sequence?
Answer: 0.0133 ± 0.0047

Question: Which results are given for UCCUGGAACAGCGUGCAUAGUAUUUAGUUA?
Answer: pre-steady-state target cleavage rate [1, 3]: 0.282 ± 0.017; pre-steady-state target cleavage rate [1, 4]: 0.00797 ± 0.0029; pre-steady-state target cleavage rate [2]: 0.0168 ± 0.005

Question: With UCCUCCUACUGCAUGCAUAGUAUUUAGUUA as the sequence, how does the “pre-steady-state target cleavage rate” value [1, 3] read?
Answer: 0.252 ± 0.013

Question: And the “pre-steady-state target cleavage rate” value [1, 4]?
Answer: 0.011 ± 0.0022

Question: And the “pre-steady-state target cleavage rate” value [2]?
Answer: 0.0706 ± 0.019
